Measured values taken from PubChem BioAssay AID2235 (The Scripps Research Institute Molecular Screening Center, 2010).
About 2,800 (0.88%) of roughly 320,000 compounds were called active.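 The calls were made as follows: active = inhibition above the mean inhibition of all tested compounds plus 3 SD, computed separately for each screening campaign (cut at about 15% in these data); inactive = the rest.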 What follows is part of a selection rich in actives, with near analogues and random picks from the rest.

These compounds were tested against Serine/threonine-protein phosphatase PP1-alpha catalytic subunit (Homo sapiens) (UniProt P62136) (assay: inhibition of human PP1 catalytic subunit – biochemical, fluorescence, OMFP substrate, single point, counter-screen for PP5 inhibitor project, primary screen (AID 2235)). Details: purified PP1alpha, at 6.7 µM, hits give high values.
Chain of Serine/threonine-protein phosphatase PP1-alpha catalytic subunit (Homo sapiens) (P62136 whole entry, looked up): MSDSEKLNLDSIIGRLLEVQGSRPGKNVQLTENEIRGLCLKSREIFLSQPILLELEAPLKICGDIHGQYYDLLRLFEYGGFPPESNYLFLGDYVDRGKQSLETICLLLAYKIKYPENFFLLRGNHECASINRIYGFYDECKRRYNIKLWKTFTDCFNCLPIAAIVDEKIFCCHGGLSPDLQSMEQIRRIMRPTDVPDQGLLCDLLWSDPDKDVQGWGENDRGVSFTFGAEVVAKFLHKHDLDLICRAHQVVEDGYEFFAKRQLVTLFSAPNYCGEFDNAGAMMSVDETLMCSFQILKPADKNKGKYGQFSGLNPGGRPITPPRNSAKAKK

Compound | inhibition
N#Cc1c(Cl)nc(-c2cccnc2)nc1-c1ccccc1 | -1.04% (inactive)
Cc1cc(C)nc(-n2ncc3c2CC(c2ccc(C(C)C)cc2)CC3=O)n1 (stereo not drawn) | 15.3% (active)
COCCNC(=O)Nc1ccc2nc(-c3ccco3)c(-c3ccco3)nc2c1 | 22.8% (active)
Cc1ccc(NS(=O)(=O)c2ccc(N/N=C/c3ccccc3OCC(=O)O)c([N+](=O)[O-])c2)c(C)c1 | 21.9% (active)
O=S(=O)(c1ccc(F)cc1)n1ccc(-c2cnc(-c3ccccc3)s2)n1 | 5.23% (inactive)
CC(=O)[C@@]12O[C@@H]1C[C@H]1[C@@H]3CC[C@H]4C[C@@H](O)CC[C@]4(C)[C@H]3CC[C@@]12C | 0.47% (inactive)
CCOC(=O)c1cc(-c2ccc(F)cc2)n(CC(=O)NCc2ccccn2)c1C | -3.29% (inactive)
Brc1ccc(C2=CC(c3ccco3)n3ncnc3N2)cc1 (stereo not drawn) | 0.45% (inactive)
N=c1c2c(-c3ccccc3)c(-c3ccccc3)n(Cc3ccccc3)c2ncn1CCCO | 7.81% (inactive)
COc1ccc(C2=NS(=O)(=O)N(C)C(C(=O)NC(C)c3ccccc3)=C2)cc1 (stereo not drawn) | -1.27% (inactive)
COc1ccc(CCNC(=O)COC(=O)c2ccc[nH]c2=O)cc1 | -2.04% (inactive)
CCCC[C@H]1COCCS(=O)(=O)N1Cc1cccc(Cl)c1 | -6.26% (inactive)
CCOc1ccc(N(CC(=O)Nc2cccc(OC)c2)S(C)(=O)=O)cc1 | -2.47% (inactive)
CC(=O)c1ccc(N2CCN(C(=O)C3CCN(S(=O)(=O)c4ccc5c(c4)CC(C)N5C(=O)C4CC4)CC3)CC2)cc1 (stereo not drawn) | 8.74% (inactive)
CC(C)OC(=O)c1cc(NC(=O)C2C3CCC(O3)C2C(=O)O)cc(C(=O)OC(C)C)c1 (stereo not drawn) | 48.8% (active)
C=CCn1c(=NC(=O)c2cccs2)sc2cc(NC(C)=O)ccc21 | 14.5% (inactive)
c1ccc(C(c2ccccc2)N2CCN(Cc3nnnn3C3CCCCC3)CC2)cc1 | 1.36% (inactive)
CN(C)CCNC(=O)c1[nH]nc2c1CCc1ccccc1-2 | -1.2% (inactive)
CC(C)(C)NC(=O)Cn1c(SCC(=O)Nc2nccs2)nc2ccccc21 | -0.87% (inactive)
NS(=O)(=O)c1cccc(NC(=O)CN2CCCc3ccccc32)c1 | -0.85% (inactive)
O=C(CN1C(=O)NC(Cc2ccccc2)(Cc2ccccc2)C1=O)NCC1CCCCC1 | -3.39% (inactive)
COc1ccc(C(=O)c2c3ccc([N+](=O)[O-])cc3[n+]([O-])n2CCCN)cc1 | 5.14% (inactive)
COc1ccccc1/C=N/Nc1nc(C)c(C(C)=O)s1 | 1.23% (inactive)
CS(=O)(=O)N(Cc1nc2sc3c(c2c(=O)[nH]1)CCCC3)C1CCCCC1 | 1.31% (inactive)
CC(C)c1nnc(NC(=O)CCC(=O)N2CCN(c3cccc(Cl)c3)CC2)s1 | -3.62% (inactive)
CC(C)(C)c1nnc(NC(=O)C2c3ccccc3Oc3ccccc32)s1 | 1.1% (inactive)

Compound | inhibition
O=C(N=C1SC2CS(=O)(=O)CC2N1c1cc(Cl)ccc1Cl)C1CC1 (stereo not drawn) | 18.9% (active)
Cc1cc(-c2csc(N)n2)c(C)n1-c1ccccc1 | 25.1% (active)
CCc1ccc(Nc2n[n+](-c3ccccc3)c(-c3cccc(Cl)c3Cl)s2)cc1 | 14.2% (inactive)
CN1C(=O)/C(=C\c2ccc(-c3ccccc3)o2)SC1=S | -2.09% (inactive)
COc1ccc(N2C(=O)C(CC(=O)Nc3ccccc3)N(Cc3ccc(OC)c(OC)c3)C2=O)cc1 (stereo not drawn) | -2.83% (inactive)
COc1cccc(NC(=O)C/C(C)=N/NC(=O)C2CCCCC2)c1 | 4.45% (inactive)
Cc1ncc(CO)c(/C=N/NC(=O)c2cccc(S(=O)(=O)N3CCCC3)c2)c1O | 2.87% (inactive)
CCCNC(=O)c1ccc(N2CCC3(CC2)CC(c2ccc(Cl)cc2)=NO3)c([N+](=O)[O-])c1 | -4.68% (inactive)
Cc1nn(-c2ccccc2)c2[nH]c(C(F)(F)F)cc(=O)c12 | 2.68% (inactive)
CC(=O)Nc1ccc(C(=O)Nc2nc(-c3cc(C)n(Cc4ccccc4)c3C)cs2)cc1 | 3.86% (inactive)
Cc1nc2ccccc2c(=O)n1NC(=O)c1ccc(Cl)c([N+](=O)[O-])c1 | 2.24% (inactive)
C=C(Br)Cn1c(CCCC)nc2ccccc21 | -2.53% (inactive)
CCCCC(=O)Nc1ccc(C(=O)Nc2cc(C(F)(F)F)ccc2Cl)cc1 | 1.1% (inactive)
CC(Oc1ccc2ccccc2c1)C(=O)NNC(=S)NC(=O)c1ccco1 (stereo not drawn) | 0.47% (inactive)
O=C1C(=O)N(CC2COc3ccccc3O2)c2ccccc21 (stereo not drawn) | 18.4% (active)
Cc1c(-c2nn(C)c(=O)c3ccccc23)oc2ccc(F)cc2c1=O | 3.07% (inactive)
CCc1ccc(NC(=O)CSc2nnc(-c3cnccn3)n2Cc2ccco2)cc1 | 2.61% (inactive)
O=C(c1ccco1)N1CCN(C(=S)Nc2cc(F)cc(F)c2)CC1 | -1.12% (inactive)
COc1ccc(C2=NN(C(=O)CSc3nnnn3C)C(c3ccco3)C2)cc1 (stereo not drawn) | -2.47% (inactive)
COC(=O)c1ccc(-n2cnc3ccccc32)nc1 | 1.21% (inactive)
C=CCN(CC=C)S(=O)(=O)c1ccc(C(=O)Nc2nc3c(s2)CCc2ccccc2-3)cc1 | 25.9% (active)
COc1ccc2c(c1)c(C(=O)N/N=C/c1cccs1)c(C)n2C | -3.65% (inactive)
Cc1noc(/C=C/c2ccco2)c1S(=O)(=O)N1CCC(C(=O)N2CCc3ccccc32)CC1 | 15.4% (active)
COc1ccc(OC)c(NC(=O)CN(Cc2ccc(Cl)cc2)S(C)(=O)=O)c1 | 0.99% (inactive)
Cc1ccc(OCC(=O)Nc2ccc(-c3nnc(-c4ccco4)o3)cc2)cc1 | 24.5% (active)
COc1ccc(C)cc1Nc1n[n+](-c2ccccc2)c(-c2cccc(Cl)c2Cl)s1 | 15.2% (active)

Compound | inhibition
O=C(CSc1nc2ccccc2c(=O)n1CCCO)NC1CC1 | -4.92% (inactive)
Fc1ccc(/C=N/n2c(COc3ccccc3)n[nH]c2=S)cc1 | 1.88% (inactive)
COc1c(F)c(F)c(-c2csc(N)n2)c(F)c1F | -1.76% (inactive)
COc1ccc(CCNC(=O)C2CC3Cn4c(nc5cc(C)c(C)cc54)C3N2C)cc1 (stereo not drawn) | -2.39% (inactive)
CN(C)[C@@H]1C(=O)C(C(N)=O)=C(O)[C@@]2(O)C(=O)C3=C(O)c4c(O)ccc(Cl)c4[C@@H](O)[C@H]3C[C@@H]12 | 5.56% (inactive)
CCCCN(CCCC)CCC(O)c1cc2c(Cl)cc(Cl)cc2c2cc(C(F)(F)F)ccc12 (stereo not drawn) | 17% (active)
Cc1cc2nc3c(=O)n(Cc4ccccc4)c(=O)[nH]c3nc2cc1N | 2.81% (inactive)
CC(C(=O)Nc1ccc(S(=O)(=O)N2CCCC2)cc1)N(C)Cc1ccc(F)cc1 (stereo not drawn) | -3.95% (inactive)
O=C(NNC(=O)C(O)c1ccccc1)NC1CCCCC1 (stereo not drawn) | -1.2% (inactive)
O=C(NCc1ccc2c(c1)OCO2)c1cc(F)c(F)cc1Cl | 2.6% (inactive)
COc1ccc(C2CC(c3cccs3)=NN2C(=O)CCC(=O)O)cc1OC (stereo not drawn) | 0.57% (inactive)
Cc1ccc(S(=O)(=O)N2[C@@H](c3cccc(Cl)c3)C(C(=O)O)=CC[C@H]2c2ccc(Cl)c(Cl)c2)cc1 | 21.6% (active)
O=C(N/N=C\C1CC=CCC1)c1ccc(Br)o1 (stereo not drawn) | 2.42% (inactive)
Cc1ccc(N(C(=O)c2ccc(CN3CCOCC3)o2)C(C(=O)NCCC(C)C)c2cccs2)c(C)c1 (stereo not drawn) | -1.98% (inactive)
Cc1cccc2cc(CN(Cc3ccc4c(c3)OCO4)Cc3nnnn3C3CCCC3)c(=O)[nH]c12 | -2.51% (inactive)
COc1cc(C2C(C(=O)c3ccc(C)o3)=C(O)C(=O)N2CCc2ccccc2)ccc1O (stereo not drawn) | 32.7% (active)
CCC(=C/c1sc2ccc3ccccc3c2[n+]1C)/C=C1\Sc2ccc3ccccc3c2N1C | 79.3% (active)
N#Cc1ccc(Oc2cc(C(F)(F)F)nc(-c3ccccn3)n2)cc1 | -1.29% (inactive)
Cc1ccc(OCCC(=O)OCC(=O)N2c3ccccc3NC(=O)C2(C)C)cc1 | 0.61% (inactive)
Cc1cccnc1NC(=O)c1cccc(S(=O)(=O)N2CCN(c3ccc(F)cc3)CC2)c1 | -3.22% (inactive)
Cc1ccc(-c2cc(C(=O)Nc3nn[nH]n3)c3ccccc3n2)c(C)c1 | 21.8% (active)
Cn1c(=N)n(CC(O)c2ccccc2)c2ccccc21 (stereo not drawn) | -1.18% (inactive)
C#CCOCCOCCOCCNc1nc(N2CCN(C(=O)C([C@@H](C)CC)n3cc(C(N)COC(=O)C(F)(F)F)nn3)CC2)nc(N2CCN(C(=O)[C@H](CCCCN)n3cc(C(N)CC(C)C)nn3)CC2)n1 (stereo partly drawn) | 8.45% (inactive)
COc1cccc(N2CCN(c3ccc4nnc(CCC(=O)N5CCN(C)CC5)n4n3)CC2)c1 | -3.98% (inactive)
COc1cccc(C2Nc3cccc4cccc(c34)N2)c1 | 3.61% (inactive)
Cc1ccc(S(=O)(=O)N2[C@@H](c3ccccc3F)C(C(=O)O)=CC[C@H]2c2ccc(Cl)cc2)cc1 | 4.64% (inactive)
